TTR transcr act: activators of transthyretin transcription; activation, % at 16.7 µM; AID 1117267; SH-SY5Y TTR promoter Gaussia luciferase, luminescence; 100% = recombinant luciferase protein wells; actives 1.3% (n = 92,000);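 active = activation above the mean of all tested compounds plus 3 SD, cut at about 9.5% in these data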;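 also: cells exposed to compounds for one day before reading; 0% = median of all test compound wells on the plate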
TTR inh HuH7: counter-screen for TTR activators: TTR transcription inhibitors in HuH7 cells; inhibition, % at 16.7 µM; actives 4% (n = 1,100); HuH7 TTR promoter-Gaussia luciferase reporter, luminescence; AID 1117279; shares compounds with TTR transcr act;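 active = average inhibition above the solvent-only control wells' mean plus 3 SD, cut at about 15% in these data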;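 also: 0% = cells with DMSO only and 100% = cells with inhibitor control FD; inhibitors lower well luminescence so higher value means more inhibition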
TTR act confirm: human TTR transcription activation, confirmation. SHSY5Y TTR promoter Gaussia luciferase, luminescence; 100% = purified Lucia enzyme wells, no cells. activation, % at 16.7 µM. 1,100 tested, under 10 active. AID 1117280. shares compounds with TTR transcr act;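 active = mean activation above a set limit taken from the earlier primary screen, cut at about 11% in these data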;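 also: 0% = DMSO-treated cells and 100% = recombinant Lucia luciferase without cells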
Starred values were filed as active, the others as inactive. Shown is part of a subset that was picked to be rich in hits.

SMILES	TTR transcr act	others
COc1ccc(C(=O)NC2CCCc3c2cnn3-c2cc(F)cc(F)c2)c(OC)c1OC (stereo not drawn)	13*	TTR inh HuH7=29*;TTR act confirm=-1
O=C(c1ccccc1)c1ccc(OCCn2cnc3ccccc3c2=O)cc1	0
CCCCCCCCN1C(=O)[C@@H](CC(=O)N2CCCCC2)C[C@@]2(C(=O)OC)C1=C[C@H](C(C)C)O[C@@H]2C1CC1	0
O=C(c1cccc(Br)c1)N1CCN(C(=O)N2CCOCC2)CC1	1
C#CCNC(=O)C1=C[C@@H](C2CC2)C[C@@H](OCCCCO)O1	1
COC(=O)c1sccc1NC(=O)Nc1cccc(OC)c1	10.0*	TTR inh HuH7=-7;TTR act confirm=0
COc1cccc(/C=N/NC(=O)c2cc(C34CC5CC(CC(C5)C3)C4)[nH]n2)c1	17*	TTR inh HuH7=-12;TTR act confirm=0
C=CCOC(=O)C(CO)NC(=O)CCCC(=O)O (stereo not drawn)	2
COc1ccc(CNCc2cccc(C)c2)cc1	0
CCCNC(=O)c1cc2c(c(-c3cccc(-c4cc5ccccc5o4)c3)n1)[C@H](CCO)N(C(=O)NC(C)C)C2	-3
COc1ccc(C(c2nnnn2Cc2ccccc2)N2CCN(C(=O)c3ccco3)CC2)cc1 (stereo not drawn)	-4
O=S1(=O)c2ccc(N3CC[C@@H](O)C3)cc2O[C@H]2CCN1C2	-1
CN(C)[C@@H]1CCN(c2ccc3c(c2)O[C@@H]2CCN(C2)S3(=O)=O)C1	-1
CN(C)CC(CCC(CN(C)C)C(O)(c1ccccc1)c1ccccc1)C(O)(c1ccccc1)c1ccccc1 (stereo not drawn)	11*	TTR inh HuH7=53*;TTR act confirm=0
COc1ccc(-n2nc(C(=O)NCC(=O)NCc3ccco3)c3ccccc3c2=O)cc1	0
COc1ccc(C)cc1NC(=O)C(=O)NNC(=O)COc1ccc(Cl)cc1	2
O=C(Nc1ccc(F)cc1)Nc1c(-c2ccc(F)cc2)nc2ncccn12	-1
O=C(CCc1ccccc1)NCCCN1CCOCC1	1
O=C(Cc1c(O)c2ccccc2[nH]c1=O)NCc1ccccc1F	14*	TTR inh HuH7=-18;TTR act confirm=0
CC1(c2nnnn2Cc2ccccc2)CSCC(=O)N1Cc1cccs1 (stereo not drawn)	-1
Nc1ncnc2c1ncn2C1OC(CO)C(O)C1O (stereo not drawn)	4
CC1CCCCN1c1nnc(NC(=O)Cn2c(=O)oc3ccccc32)s1 (stereo not drawn)	19*	TTR inh HuH7=-16;TTR act confirm=-1
Cc1ccc(CN2CCCCC(NC(=O)C(C)(C)C)C2=O)cc1 (stereo not drawn)	-1
O=C(CSCc1ccc(C(=O)O)cc1)Nc1ccc2ccccc2c1	1
Cc1ccc(NC(=O)OC2CC3CC2[C@H]2CCCCN2[C@H]3C)cc1 (stereo partly drawn)	0
SMILES	TTR transcr act	others
Cc1cc(C)c2c(N)c(C(=O)c3ccccc3Cl)sc2n1	1
O=C(NCc1ccc(F)cc1)C1CCCN(S(=O)(=O)c2cccc3nonc23)C1 (stereo not drawn)	2
Cc1ccc(NC(=O)[C@@H]2CCCN2S(=O)(=O)c2cccc3cccnc23)c(C)c1	1
CC(C)(C)S(=O)N1Cc2cc(=O)n(Cc3ccccc3)cc2[C@H]1CCO (stereo partly drawn)	11*	TTR inh HuH7=-9;TTR act confirm=1
COc1ccc(OCC(=O)NNC(=O)C(=O)Nc2cc(OC)ccc2OC)cc1	2
NC(=O)c1nsc(C(=O)N(Cc2cccnc2)C(C(=O)NC2CCCC2)c2ccc(F)cc2)c1N (stereo not drawn)	0
CCOCCCNS(=O)(=O)c1ccc(OC)c(Cl)c1Cl	12*	TTR inh HuH7=-21;TTR act confirm=-1
O=C(c1ccc(COc2ccccc2Cl)o1)N1CCCC1	10*	TTR inh HuH7=-11;TTR act confirm=0
S=c1[nH]nc(-c2cc(-c3ccccc3)n[nH]2)n1/N=C/c1cccs1	0
COc1ccc(C(c2ccc(OC)cc2)N2CCN(C(=O)c3noc(C)c3[N+](=O)[O-])CC2)cc1	0
CCC1(C)C2(C#N)C(N)=NC(OC)(OC)C12C#N (stereo not drawn)	16*	TTR inh HuH7=-4;TTR act confirm=-1
Cc1ccc(-c2n[nH]c(=S)n2/N=C/c2sccc2C)cc1	1
COc1ccccc1C(=O)n1ccc2ccc(-c3ccc4ccn(Cc5ccccc5)c4c3)cc21	0
CCOc1ccccc1NC(=O)CNC(=O)Cc1ccccc1	0
CC(NC(=O)c1cc2ccc(C(F)(F)F)cc2nc1N)c1cccc2ccccc12 (stereo not drawn)	3
COC(=O)C[C@H]1CC[C@H]2[C@H](COc3ccc(NS(=O)(=O)c4cccc(OC)c4)cc3C(=O)N2C)O1	0
O=C(NCCCc1ccccc1)OC1CC2CC1[C@H]1CCCCN1C2 (stereo partly drawn)	1
COCCNC(=O)c1c(N)[nH]c(C(=O)c2ccc(Br)cc2)c1-c1c(OC)ccc2ccccc12	0
COC(=O)[C@]12C[C@H](CC(=O)NCC34CC5CC(CC(C5)C3)C4)C(=O)N(CCC3=CCCCC3)C1=C[C@H](C1CCCC1)O[C@@H]2C	1
Cn1c(SCc2nc3ccccc3s2)nnc1-c1cccs1	-4
C[C@@H]1CCN(C2CC2)S(=O)(=O)c2ccc(N3CCC[C@@H]3CO)cc2O1	0
CC1(c2nnnn2Cc2ccccc2)CCSCC(=O)N1Cc1cccs1 (stereo not drawn)	0
O=C(COC(=O)CCSc1ccccc1)Nc1ccc(F)cc1Cl	0
CCOc1ccc(NC(=O)C2CCCN(C(=O)NCc3ccccc3)C2)cc1 (stereo not drawn)	11*
O=C1c2ccccc2C(=O)N1CCN1CCCCC1	-2
SMILES	TTR transcr act	others
CCOC(=O)c1c(C)[nH]c(C)c1C(=O)COC(=O)c1c(OC)cccc1OC	-1
COc1ccc(C(=O)N[C@@H]2CC[C@@]34CCCN3C(=O)CCC[C@H]4[C@H]2C)cc1	0
O=C(COc1ccc(Br)cc1)Nc1ccc(S(=O)(=O)Nc2ccccn2)cc1	-1
O=S(=O)(Nc1ccc2c(c1)OCO2)c1ccccc1	0
CCCCN1C(=O)c2ccccc2NC1c1ccc(OC)c(COc2ccc(NC(C)=O)cc2)c1 (stereo not drawn)	-1
S=c1[nH]nc(-c2cc(-c3ccccc3)n[nH]2)n1/N=C/c1ccccc1	11*	TTR inh HuH7=-15;TTR act confirm=1
COc1ccc(/C=C/S(=O)(=O)NCC(C)C)c(CNC(=O)OC(C)(C)C)c1	-1
Cc1ccccc1CN1CCCCC(NC(=O)c2ccc(F)c(F)c2)C1=O (stereo not drawn)	0
CSc1nc(NCC(C)C)nc(N2CCOCC2)n1	15*	TTR inh HuH7=-3;TTR act confirm=0
COc1ccccc1N(C(=O)c1snc(C(N)=O)c1N)C(C(=O)NCCC(C)C)c1ccco1 (stereo not drawn)	-1
O=C(Nc1ccccc1)OC[C@@H]1CSCCS(=O)(=O)N1	3
CCn1nc(NS(=O)(=O)c2ccc(NC(C)=O)cc2)c2cc3ccccc3nc21	0
Cc1cccc(-c2nc(CSc3nc4c(c(=O)[nH]3)CCC4)c(C)o2)c1	1
Fc1ccc(Nc2nc(N3CCOCC3)nc(N3CCOCC3)n2)cc1	1
CCCC[C@H]1C2CC(OC(=O)Nc3ccc(C#N)cc3)C(C2)[C@H]2CCCCN21 (stereo partly drawn)	4

Screening data from PubChem.
